# In the library only some 8% were active in any assay of this set; here they are far more common.
# HCMV antiviral: inhibitors of human cytomegalovirus; activity change, negative = inhibition, % at 57.5 µM; HFF cells, HCMV-luciferase reporter, 72 h; active compounds read low; actives 4.5% (n = 410,000); in the data active means activity change below about -60%; inconclusive means no clear call, values can overlap the other calls; inactive means above about -39%; further: on the % scale 0 is the no-effect control and ±100 the full control effect
#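 Compounds were evaluated in HFFs infected with an HCMV luciferase reporter virus (MOI 1 PFU/cell). Luciferase in lysates collected 72 h post infection served as the replication measure.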
# MARV entry inh: blocks Marburg virus binding to or entry into cells; actives 1.8% (n = 300,000); Marburg virus pseudotyped entry inhibition, cell reporter; Potency, µM (top dose mostly 37.8 µM), for inactives: at the highest dose activity change, negative = inhibition, usual class: inhibitors; AID 540276; calls by dose curve; tested in HEK293 cells; further: potency means the concentration at half of the fitted maximal effect; on the % scale 0 is the no-effect control and ±100 the full control effect
# Lassa entry inh: blocks Lassa virus binding to or entry into cells; Lassa virus pseudotype entry inhibition, cell reporter; Potency, µM (highest dose often 37.9 µM), inactives show top-dose activity change, negative = inhibition, hits mostly inhibitors; actives 1.2% (n = 300,000); calls by dose curve; tested in HEK293 cells; further: potency means the concentration at half of the fitted maximal effect; on the % scale 0 is the no-effect control and ±100 the full control effect; nearly all actives have a fitted effect of over 50% in size
# HCV inh: blocks hepatitis C virus | Potency, µM (titrated, usually from 41.8 µM), without a hit: at the highest dose activity change, negative = inhibition, usual class: inhibitors | actives 3.4% (n = 340,000) | Huh7.5.1 HCVcc-Cre infection, luciferase reporter, 44 h; active means well fitted inhibition curve with a large enough effect; inconclusive means small, poorly fitted or top-dose-only effect, or another doubt; inactive means no such curve, though single readings can be large or run the other way; further: potency means the concentration at half of the fitted maximal effect; on the % scale 0 is the no-effect control and ±100 the full control effect
#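 Reporter virus HCVcc-Cre (~0.5 moi) infects cells exposed to compound; seeding density 1,000 cells/well with 4 h settling beforehand. Luminescence, 15 sec read, taken 44 h post-infection following a 15 min RT substrate incubation.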
# SARS PLP yeast: SARS-CoV PLP inhibition in yeast. S. cerevisiae expressing SARS-CoV PLpro, growth rescue. Potency, µM (series often up to 32.9 µM), inactives show at the highest dose activity, positive = growth rescue, actives largely listed as activators. actives 0.19% (n = 330,000); calls by dose curve; further: potency means the concentration at half of the fitted maximal effect; 0% is about no effect; nearly all actives have a fitted effect of over 55% in size
# FMDV inh: foot and mouth disease virus antiviral activity; FMDV antiviral cell-based qHTS; Potency, µM (doses to about 57.9 µM), for the others: at the highest dose activity change, negative = inhibition, actives largely listed as inhibitors; actives 1.2% (n = 410,000); calls by dose curve; tested in HEK293T cells; further: read-out not given here; potency means the concentration at half of the fitted maximal effect; on the % scale 0 is the no-effect control and ±100 the full control effect; nearly all actives have a fitted effect of over 45% in size
# * hit, by the source's call; ? = inconclusive; . = not tested or not shown; [ ] = another dose, or the depositor's remark.
SMILES,HCMV antiviral,MARV entry inh,Lassa entry inh,HCV inh,SARS PLP yeast,FMDV inh
COC(=O)[C@]1(C#N)[C@H](C)C(=O)N(C(C)C)[C@@H]1c1ccc(OC)cc1,5,.,.,.,.,.
Cc1ccc(S(=O)(=O)N(C)C)cc1NC(=O)COC(=O)c1cccs1,-17,.,.,.,.,-14%
COc1cc(OC)cc(C(=O)NCC2Cc3cccc(-c4nc(C)cnc4C)c3O2)c1 (centres undefined),.,.,.,.,.,-12%
CC(C)(C)Nc1nc(N2CCCC2)nc(N2CCCC2)n1,-36,?,?,?,2%,?
C=CCn1cccc(C(=O)Nc2ccc(OCC)cc2)c1=O,-63*,-48%[46.1 µM],?,11µM*,-4%,0%
O=C(N/N=C/c1cccnc1)c1cc(O)c(O)c(O)c1,-27,3.2µM*,?,-3%,0%,12%
COc1ccccc1C(=O)N1CCN(c2nc3cc(C)c(C)cc3cc2C#N)CC1,?,8.9µM*,10µM*,?,-34%,?
CN(CC(=O)Nc1cccc(F)c1)C(=O)c1cc(-c2cccs2)nn1-c1ccccc1,-12,-19%,4%,11µM*,2%,?
COc1ccc(Oc2nc(C(F)(F)F)nc3ccccc23)cc1,?,?,?,-9%,-23%,?
COC1CCCCC1C1CCN(C(=O)c2ccco2)CC1 (centres undefined),.,-4%[14.2 µM],.,.,.,.
N#CC(C#N)=NNc1ccc(-n2ccc(C(F)(F)F)n2)cc1,-97*,3.2µM*,?,4µM*,-20%,?
Cn1c(=O)c2c(nc(N/N=C/c3ccc(OC(=O)c4ccco4)cc3)n2Cc2ccccc2)n(C)c1=O,72,?,10µM*,?,-5%,13µM*
COC(=O)CC1C(=O)NCCN1C(=O)CN1Cc2ccccc2OC(c2ccccc2)C1 (centres undefined),.,.,.,.,.,9%
CCNc1nc(CN2CCCCC2)nc2scc(-c3ccccc3)c12,-95*,4.5µM*,?,10µM*,23%,?
COc1ccc(CNC(=O)Cc2c(C)c3ccc(O)cc3oc2=O)cc1,5,19%[46.1 µM],12%[46.1 µM],.,.,17%
Clc1cccc(Cl)c1CO/N=C/c1c(-c2ccccc2)nc2n1CCS2,?,21µM*,?,?,-2%,-6%
Cc1ccc(S(=O)(=O)N(CC(=O)Nc2cccc([N+](=O)[O-])c2)C2CCCCC2)cc1,?,?,?,-16%,0%,-7%
COC(=O)/C=C1/S/C(=N/N=C/c2ccc(N(C)C)cc2)NC1=O,.,-1%,.,18%,?,.
CC1(C)C[C@@]2(C)CCC3=CC(=O)C=C[C@@]32O1,-26,.,.,.,.,.
C/C(=N\NC(=O)c1cccc(N/N=C(\C)c2cc(O)ccc2O)c1)c1cc(O)ccc1O,-78*,?,?,?,0%,0%
O=C(c1ccc(Br)cc1)c1cc(-c2ccccn2)c(N2CCOCC2)s1,55,?,-29%,?,6%,?
COc1cccc(NC(=O)N[C@H]2CC[C@@]34CCCN3C(=O)CCC[C@H]4[C@H]2C)c1,45,.,.,.,.,.
COc1ccc(C2=C(CN(C)C)C(c3ccccc3)c3ccccc3O2)cc1 (centres undefined),-25,?,13µM*,-1%,-4%,0%
CC(=O)NS(=O)(=O)c1ccc(NC(=O)c2ccc3c(c2)C(=O)N(CCC(C)C)C3=O)cc1,-18,2%,0%,5%,15%,0%
Cc1cc(C)cc(OCC(=O)Nc2cccc(-c3nnc(-c4ccco4)o3)c2)c1,62,-13%,50%[14.3 µM],-3%,-11%,20µM*
SMILES,HCMV antiviral,MARV entry inh,Lassa entry inh,HCV inh,SARS PLP yeast,FMDV inh
COc1ccc(CCNc2oc(COc3ccc(Cl)cc3)nc2C#N)cc1OC,-23,?,-17%[46.1 µM],.,.,32µM*
COc1cc(=O)n2c(c1C(=O)NC(C)c1ccco1)CCN(CC=C(C)C)CC2 (centres undefined),.,.,.,.,.,9%
COc1ccccc1N(C)S(=O)(=O)c1ccc(C(=O)Nc2cccc(Br)c2)cc1,46,?,?,13µM*,-1%,?
Clc1ccc(CN2C3=NCCN3c3ccccc32)cc1,13,?,-21%,13µM*,-4%,0%
COc1ccc(N(C)S(=O)(=O)c2ccc(Cl)c(C(=O)NCCc3ccc(Cl)cc3)c2)cc1,-27,?,?,10µM*,-1%,-14%
Cc1ccc2nc(CCl)[n+]([O-])c(-c3ccccc3)c2c1,17,-8%[46.1 µM],18%[46.1 µM],?,-3%,28µM*
COc1ccc(C(=O)Cc2cc(OC)c(OC)cc2C(=O)c2ccccc2F)cc1OC,-5,.,.,10µM*,4%,-12%
CC(C)Cn1c(C(C)C)nc([N+](=O)[O-])c1Sc1ccc(Cl)cn1,-4,-29%,3%,?,-11%,?
O=C(NC1CCCCC1)C(c1ccc(Cl)cc1)N(C(=O)c1ccccn1)c1cccnc1 (centres undefined),.,.,.,.,-1%,.
S=C(NCc1cccs1)Nc1cc(Cl)cc(Cl)c1,-100*,?,-5%[46.1 µM],?,-6%,1%
Cn1c(/C=C/c2ccc(Cl)cc2Cl)c([N+](=O)[O-])c(=O)n(C)c1=O,-98*,.,.,?,-2%,32µM*
COc1ccc2nc(N3CCOCC3)cc(C)c2c1,146,?,?,?,5%,.
CCOC(=O)C1CCN(C(=O)c2ccc(OCC(=O)Nc3cccc(C(F)(F)F)c3)c(OC)c2)CC1,-70*,?,?,2.8µM*,-8%,?
Cc1cc(NC(=O)CSc2nc(=O)n3cc(Cl)ccc3n2)no1,-98*,1%[46.1 µM],-2%,7%,-1%,2%
CCN(CC)S(=O)(=O)c1ccc(C(=O)NCCSc2c(-c3ccc(F)cc3)[nH]c3ccccc23)cc1,-30,?,-29%[46.1 µM],.,.,0%
O=C1Nc2cc(C(=O)N3CCOCC3)ccc2S/C1=C\c1ccccc1,?,.,.,8%,16%,-14%
CCOc1ccc(N2C(=O)N(Cc3ccc(C)cc3C)c3ccccc3S2(=O)=O)cc1,-9,.,0%[46.1 µM],.,.,-13%
O=C1N/C(=C\c2nc3ccccc3s2)c2ccccc21,.,.,.,.,8%,.
Cc1cnc(-n2ncc(C(=O)NCCc3ccccn3)c2C)nc1-c1ccc(F)cc1,.,.,.,.,.,-1%
Cc1ccc(-c2nc(-c3ccccc3)no2)cc1,15,?,?,10%,-2%,11µM*
COc1ccc(NC(=O)c2nc[nH]c2C(=O)N[C@@H](CC(C)C)C(=O)OC(C)(C)C)cc1,-78*,.,.,-25%,1%,-24%
CN(c1ccccc1)P(=O)(N(C)c1ccccc1)N(C)c1ccccc1,-86*,.,.,-13%,-2%,-29%
CCCC/C=C1/CCC(CN(C)C)C1=O (centres undefined),.,5%,7%[46.1 µM],?,.,28µM*
Cc1nc(N2CCN(c3ccccn3)CC2)c2c(C)c(C(=O)Nc3ccc(Br)cc3C)sc2n1,?,.,.,9%,-19%,-12%
